Measured values: PubChem BioAssay
Active and inactive are the calls of the source.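 The calls were made as follows, unless noted: active = compounds giving at least 50% inhibition in the cell-based MKP-3 phosphatase rescue imaging test; inactive = the rest.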

Key:
[1] = inhibitors of TNFa-induced NFkB p65 translocation, primary screen, imaging, HUVEC, MLSMR starter and 10KST1 sets (AID 438;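 active = inhibition above 20% together with a positive visual image hit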;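 also: compound added about 3h40 before a 20 min TNFalpha stimulation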;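 as to inhibition: signal is the nuclear over cytoplasmic p65 intensity ratio per well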); conditions: HUVEC TNFa-induced p65 nuclear translocation; cell count: measured here: nuclei count (cytotoxicity indicator), at 2.08 µM; inhibition: at 2 µM, stronger effect = higher value, 0% TNFa-plus-vehicle, 100% no-TNFa wells
[2] = inhibitors of mutant huntingtin aggregation, primary screen, imaging, exon1htt(103Q)mCFP cells, high-content imaging (AID 483;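 active = visual image review flags a hit and inhibition of aggregation exceeds 20%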;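 also: compound exposure lasted 3 days before fixation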;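 as to nuclei count: percent of the per-plate median nuclei count of sample wells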); conditions: exon1htt(103Q)mCFP cell line, aggregate imaging, at 2 µM; inhibition of aggregation: stronger effect = higher value; nuclei count: measured here: cell count, toxicity
[3] = inhibitors of E-selectin induction by TNFa, primary screen, imaging, HUVEC, immunofluorescence, MLSMR starter and 10KST1 sets (AID 487;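 active = visually confirmed hit in the image check and inhibition above 20%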;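 as to inhibition: signal is fraction of cell area covered by stained E-selectin grains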;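 as to nuclei count: 100% = median nuclei count of all wells on the same plate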); conditions: HUVEC TNFalpha-induced E-selectin immunofluorescence imaging, at 2 µM; inhibition: stronger effect = higher value; nuclei count: measured here: cell number, toxicity
[4] = DUSP6 inhibitors restoring Erk phosphorylation by chemical complementation, primary imaging in DUSP6-transfected HeLa (AID 609); conditions: HeLa MKP-3 transfected, phospho-Erk imaging KS statistic, at 10 µM, cells stimulated with TPA for 15 min;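 as to inhibition: phospho-Erk level distribution per well compared with pooled transfected vehicle control wells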
[5] = biological target: Dual specificity protein phosphatase 6 (Homo sapiens) (UniProt Q16828); assay: as above; conditions: HeLa MKP-3 transfected, phospho-Erk imaging KS statistic; at 10 µM; stronger effect = higher value; cells stimulated with TPA for 15 min
[6] = biological target: Voltage-gated potassium channel subunit beta-2 (Rattus norvegicus) (UniProt P62483); assay: KvBeta enzyme negative modulators, primary screen, biochemical, NADPH fluorescence (AID 622;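 active = fluorescence slope higher than the sample average by over 3 SD, cut at about -0.22 in these data, passing the limit was not always enough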;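 also: slope of raw intensity against log time taken from 70 to 1610 s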); conditions: recombinant KvBeta, 4-cyanobenzaldehyde reduction, at 10 µM, stronger effect = higher value
[7] = biological target: Voltage-gated potassium channel subunit beta-2 (Rattus norvegicus) (UniProt P62483); assay: KvBeta positive modulators, primary screen, biochemical, NADPH fluorescence (AID 623;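 active = NADPH fluorescence slope more negative than the mean of all samples by about 3 SD, 99.7% confidence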;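 also: fluorescence intensity change per second fitted from 20 to 320 s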); conditions: Recombinant KvBeta, NADPH fluorescence decrease slope, 10 min; at 10 µM; stronger effect = lower value
[8] = biological target: Muscarinic acetylcholine receptor M4 (Homo sapiens) (UniProt P08173); assay: compounds altering M4/GIRK thallium flux, either direction, primary screen, M4 allosteric agonist project, cell-based, HEK293 M4/GIRK, BTC-AM (AID 625;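 active = fluorescence slope after compound addition differing from the mean of all tested samples at 99.7% confidence, mostly higher but some lower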;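 also: thallium influx through GIRK channels coupled to M4 in HEK293 cells with BTC-AM dye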); conditions: at 10 µM, actives lie on both sides
[9] = inhibitors of larval lipid processing in zebrafish, primary screen, whole organism, PED6 fluorescence, gall bladder and intestine (AID 686;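 active = a full or partial loss of lipid-probe fluorescence in the fish gall bladder, intestine or both, judged by eye; inactive = no fluorescence loss, or compound toxic to the fish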;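 also: larvae 5 to 7 days old with five fish per well; signal comes from phospholipase A2 cleavage of quenched PED6 carried via bile; overnight exposure to compound and PED6 before scoring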); conditions: Zebrafish larvae PED6 lipid processing, fluorescence scoring; screened at 20 µM (by protocol)
[10] = inhibitors of Chlamydomonas gravitaxis, primary screen, whole organism, Chlamydomonas reinhardtii, WT vs cilia-less mutant, absorbance, 96-well (AID 463189;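 active = inhibition at or above 50% relative to wild type and mutant plate controls; inactive = inhibition below 50%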;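 also: 0% = wild type cc124 cells in DMSO and 100% = ciliumless bld1 mutant cells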); conditions: OD600 absorbance, 2 days, at 10 µM, stronger effect = higher value
[11] = inhibitors of Sendai virus-induced IRF3 signaling, primary screen, TLR/RLR signaling modifier project, cell-based, Sendai virus stimulus, luciferase, 10K MLSCN set (AID 602276;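 active = inhibition at or above 50% at 10 µM; inactive = inhibition below 50%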;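 also: firefly luciferase from ISG56 promoter only with Renilla not read in this screen; 0% = Sendai virus plus DMSO and 100% = medium plus DMSO without virus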); conditions: HEK293 RL24 IRF3 luciferase reporter, at 10 µM, stronger effect = higher value
[12] = inhibitors of poly I:C-induced TLR3 signaling, primary screen, cell-based, poly I:C stimulus, luciferase, 10K MLSCN set (AID 602277;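 active = inhibition of the reporter signal at or above 50%; inactive = inhibition below 50%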); conditions: HEK293-TLR3 RL24 IRF3 luciferase reporter, at 10 µM, stronger effect = higher value
[13] = measured here: cell density z-score
[14] = measured here: nuclear c-Myc green intensity z-score
[15] = measured here: nuclear pErk red intensity z-score, stronger effect = higher value

Chain of Voltage-gated potassium channel subunit beta-2 (Rattus norvegicus) (P62483 whole entry, looked up): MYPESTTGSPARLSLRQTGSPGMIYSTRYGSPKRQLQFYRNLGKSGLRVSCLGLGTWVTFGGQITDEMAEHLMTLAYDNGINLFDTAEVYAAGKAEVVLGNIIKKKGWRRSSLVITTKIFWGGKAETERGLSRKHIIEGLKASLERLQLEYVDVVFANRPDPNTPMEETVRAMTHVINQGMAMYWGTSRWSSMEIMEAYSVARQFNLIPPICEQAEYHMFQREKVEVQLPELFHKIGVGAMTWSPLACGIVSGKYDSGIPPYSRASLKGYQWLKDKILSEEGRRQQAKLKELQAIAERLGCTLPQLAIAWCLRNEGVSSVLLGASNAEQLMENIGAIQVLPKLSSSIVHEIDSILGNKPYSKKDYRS
Chain of Muscarinic acetylcholine receptor M4 (Homo sapiens) (P08173 whole entry, looked up): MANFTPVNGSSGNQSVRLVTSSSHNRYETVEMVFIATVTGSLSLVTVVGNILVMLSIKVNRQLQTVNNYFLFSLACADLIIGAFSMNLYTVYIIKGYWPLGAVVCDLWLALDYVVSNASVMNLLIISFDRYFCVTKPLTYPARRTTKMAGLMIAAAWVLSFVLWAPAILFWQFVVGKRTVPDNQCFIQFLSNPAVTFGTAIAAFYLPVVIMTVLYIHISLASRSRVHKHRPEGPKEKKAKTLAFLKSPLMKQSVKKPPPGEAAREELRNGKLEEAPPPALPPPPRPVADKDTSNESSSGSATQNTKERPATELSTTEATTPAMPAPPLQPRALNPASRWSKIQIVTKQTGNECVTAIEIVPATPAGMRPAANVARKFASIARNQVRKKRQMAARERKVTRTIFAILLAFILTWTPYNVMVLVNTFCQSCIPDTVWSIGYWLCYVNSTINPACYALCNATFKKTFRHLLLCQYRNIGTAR
Chain of Dual specificity protein phosphatase 6 (Homo sapiens) (Q16828 whole entry, looked up): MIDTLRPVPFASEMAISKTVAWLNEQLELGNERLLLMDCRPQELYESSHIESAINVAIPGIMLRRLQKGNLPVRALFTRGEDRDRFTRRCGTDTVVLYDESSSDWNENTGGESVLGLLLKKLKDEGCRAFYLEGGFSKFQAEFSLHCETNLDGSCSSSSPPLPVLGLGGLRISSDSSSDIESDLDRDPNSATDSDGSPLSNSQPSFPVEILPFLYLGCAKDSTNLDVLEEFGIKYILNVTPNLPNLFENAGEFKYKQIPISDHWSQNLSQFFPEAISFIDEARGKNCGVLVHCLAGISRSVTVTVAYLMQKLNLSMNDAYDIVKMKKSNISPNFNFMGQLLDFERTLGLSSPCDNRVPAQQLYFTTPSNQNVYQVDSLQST

Row | Compound | cell count [1] | inhibition [1] | inhibition of aggregation [2] | nuclei count [2] [%] | inhibition [3] | nuclei count [3] [%] | z-score [4, 13] | z-score [4, 14] | z-score [4, 15] | inhibition [5] | fluorescence slope [6] | NADPH fluorescence slope [7] | fluorescence slope [8] | outcome [9] | inhibition [10] | inhibition [11] | inhibition [12]
1 | CN(C)CC(O)COc1ccc(-c2ccc(C#N)cc2)cc1 (stereo not given) | 626 | -1.5% (inactive) | 6.6% (inactive) | 89.7 | -19.8% (inactive) | 139 | 0.638 | -0.472 | 2.41 | -2.59% (inactive) | -0.371 (inactive) | -4.8e-05 (inactive) | 0.00456 (inactive) | inactive | 98.7% (active) | -0.588% (inactive) | -4.77% (inactive)
2 | CCOC(=O)c1c(-c2cccs2)csc1NC(=O)CCCC(=O)O | 550 | -0.4% (inactive) | -5% (inactive) | 110 | -22.1% (inactive) | 106 | 0.00511 | -0.304 | -0.262 | -5.81% (inactive) | -0.427 (inactive) | -5.3e-05 (inactive) | 0.00466 (inactive) | inactive | 16.8% (inactive) | 15.6% (inactive) | 21.7% (inactive)
3 | O=C(Nc1ccccn1)NC(C(F)(F)F)C(F)(F)F | 669 | -2.9% (inactive) | -15.1% (inactive) | 118 | -56% (inactive) | 139 | 0.555 | 0.584 | 0.451 | 9.91% (inactive) | -0.472 (inactive) | -0.000163 (inactive) | 0.00603 (inactive) | inactive | 12.6% (inactive) | 0.13% (inactive) | 5.13% (inactive)
4 | c1ccc2c(c1)[nH]c1c(N3CCC4(CC3)OCCO4)ncnc12 | 543 | -0.4% (inactive) | -24.1% (inactive) | 94.4 | -72.3% (inactive) | 119 | -0.995 | 0.207 | -1.27 | -6.59% (inactive) | -0.384 (inactive) | -3.4e-05 (inactive) | 0.00574 (inactive) | inactive | -1.55% (inactive) | 2.08% (inactive) | -40% (inactive)
5 | COc1ccccc1Nc1ncnc2c1cnn2-c1cccc(C)c1 | 398 | -11% (inactive) | 23.4% (inactive) | 92.4 | -38.9% (inactive) | 133 | -0.0649 | -0.454 | 0.131 | -2.59% (inactive) | -0.356 (inactive) | -3.8e-05 (inactive) | 0.00739 (inactive) | inactive | 4.11% (inactive) | -27.1% (inactive) | -52.1% (inactive)
6 | CCOC(=O)c1ccc2nc(NC(NC(C)=O)(C(=O)OC)C(F)(F)F)sc2c1 (stereo not given) | 520 | -8.2% (inactive) | -4% (inactive) | 93.1 | -23.9% (inactive) | 130 | 1.37 | -0.549 | -0.534 | 9.42% (inactive) | -0.458 (inactive) | -9.4e-05 (inactive) | 0.00434 (inactive) | inactive | -10.3% (inactive) | 133% (active) | 99% (active)
7 | Cn1c(=O)c2c(nc(Br)n2CCSc2ncccn2)n(C)c1=O | 606 | -12.8% (inactive) | 5.2% (inactive) | 103 | -13.4% (inactive) | 150 | 0.427 | -0.0194 | -1.04 | 21.4% (inactive) | -0.364 (inactive) | -1.4e-05 (inactive) | 0.00613 (inactive) | inactive | 36.1% (inactive) | 5.45% (inactive) | 6.81% (inactive)
8 | N#CC1=C(N)N(c2ccccc2)C(c2ccccc2)C1(C#N)C#N (stereo not given) | 635 | -9.5% (inactive) | -8% (inactive) | 97.6 | 7.2% (inactive) | 132 | 0.909 | -0.703 | 1.5 | -6.59% (inactive) | -0.346 (inactive) | -7.8e-07 (inactive) | 0.00486 (inactive) | inactive | 58.7% (active) | 16.9% (inactive) | 17.3% (inactive)
9 | COc1ccc(CCn2c(=N)c(C#N)cc3c(=O)n4ccccc4nc32)cc1 | 529 | 1.4% (inactive) | -0.9% (inactive) | 100 | -65.9% (inactive) | 105 | 1.77 | -0.331 | -0.629 | 24.3% (inactive) | -0.447 (inactive) | -1.4e-05 (inactive) | 0.00759 (inactive) | inactive | 32.6% (inactive) | 13.2% (inactive) | 2.91% (inactive)
10 | Cc1c(O)c(CN2CCCCC2)cc2c3c(c(=O)oc12)CCC3 | 706 | -5.5% (inactive) | 2.7% (inactive) | 106 | -1.4% (inactive) | 130 | 0.172 | -1.04 | -0.433 | -10.6% (inactive) | -0.00734 (inactive) | -1.2e-06 (inactive) | 0.00439 (inactive) | inactive | 1.32% (inactive) | 12.6% (inactive) | 14.9% (inactive)
